# About 11,000 (3.5%) of roughly 310,000 compounds were called active. Another 4% or so got no clear call; they are omitted. The calls are words filed in the database; no cut-off is given here. The sample as a whole holds a higher share of actives than the screen did.
# Target: T1, 4'-phosphopantetheinyl transferase ffp (Bacillus subtilis) (UniProt Q9F4F7)
# T1 sequence (whole entry): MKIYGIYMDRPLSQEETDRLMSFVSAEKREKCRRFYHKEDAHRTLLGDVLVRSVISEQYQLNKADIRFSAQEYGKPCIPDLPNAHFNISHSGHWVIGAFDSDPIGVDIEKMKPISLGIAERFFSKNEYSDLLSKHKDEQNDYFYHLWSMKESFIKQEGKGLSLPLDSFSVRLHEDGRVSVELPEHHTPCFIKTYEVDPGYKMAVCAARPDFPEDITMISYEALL
# Assay: qHTS Assay for Inhibitors of Bacillus subtilis Sfp phosphopantetheinyl transferase (PPTase).
# Type: functional
row,Compound,Potency
1,Cl[Te]1(Cl)OCCO1,158 nM (active)

# — ChEMBL document CHEMBL1201862, “PubChem BioAssay data set” (2004)
